Measurements reported in PubChem BioAssay AID488890 (Southern Research Specialized Biocontainment Screening …, 2010).
Screen size: about 320,000 compounds; about 1,300 (0.41%) were called active. Another 3% or so got no clear call; they are omitted. No rule for the calls is given here. Not all results are given here. Entries with a potency or affinity are not part of this list.

Assay: growth inhibition of non-replicating M. tuberculosis (AID 488890);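 also: plate controls were DMSO cells for no effect and high antibiotic wells for full effect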
Conditions: Mycobacterium tuberculosis non-replicating, at 25 µM, stronger effect = higher value

**Q.** Which inhibition does the source give for CC(=O)Nc1nnc(SCC(=O)NCc2ccc3c(c2)OCO3)s1 here?
**A.** -14.9%

**Q.** With Cc1ccc(C(=O)NCc2ccc3c(c2)OCO3)cc1Cl as the compound, how does the inhibition read?
**A.** 45.9%

**Q.** Which inhibition does the source give for Cc1ccc(CS(=O)(=O)CCC(=O)N2CCC3(CC2)OCCO3)cc1 here?
**A.** -11.2%

**Q.** With Cc1ccc(S(=O)(=O)Nc2ccccc2F)cc1C(=O)NCCCN1CCCC1=O as the compound, how does the inhibition read?
**A.** -4.79%

**Q.** For CCOC(=O)c1c(S(=O)(=O)Nc2ccc(C)c(F)c2)c(C)n(C)c1C, which inhibition is on record?
**A.** -0.18%

**Q.** For CC1(C)CC(=O)C(C2=NC3(CCCCCC3)Cc3ccccc32)=C(O)C1, which inhibition is on record?
**A.** -2.29%

**Q.** With CS(=O)(=O)N1CCC(C(=O)Nc2cc(Cl)ccc2Cl)CC1 as the compound, how does the inhibition read?
**A.** -6.65%

**Q.** Which inhibition does the source give for CC(C)c1cc(C(=O)N2CCN(C(c3ccccc3)c3ccccc3)CC2)no1 here?
**A.** 21.3%

**Q.** Which inhibition does the source give for NC(=O)[C@@H]1CC2(CC(c3cccc(NC(=O)CC(c4ccccc4)c4ccccc4)c3)=NO2)CN1C(=O)[C@@H]1CCC(=O)N1 (some centres undefined) here?
**A.** 14.1%

**Q.** For CCc1nnc(NC(=O)C2Cc3ccccc3CN2S(=O)(=O)CC)s1 (centres undefined), which inhibition is on record?
**A.** 5.84%

**Q.** Which inhibition does the source give for O=C(Nc1ccc(F)cc1)c1ccc2c(=O)n3c(nc2c1)CCCCC3 here?
**A.** 21.9%

**Q.** Which inhibition does the source give for CCOc1ccc(NC(=O)c2ccc3c(=O)n4c(nc3c2)CCCCC4)cc1 here?
**A.** 20.7%

**Q.** Which inhibition does the source give for CCOc1ccc(CCNC(=O)c2ccc3c(=O)n4c(nc3c2)CCCCC4)cc1 here?
**A.** 51%

**Q.** Which inhibition does the source give for CC(OC(=O)c1ccc2c(=O)n3c(nc2c1)CCCCC3)C(=O)Nc1ncc(Cl)cc1Cl (centres undefined) here?
**A.** 29.8%

**Q.** With CC(OC(=O)c1ccc2c(=O)n3c(nc2c1)CCCCC3)C(=O)Nc1ccc(F)cc1Cl (centres undefined) as the compound, how does the inhibition read?
**A.** 2.57%

**Q.** For O=C(NNC(=O)c1ccc2c(=O)n3c(nc2c1)CCC3)c1ccc(F)cc1, which inhibition is on record?
**A.** -18.9%

**Q.** Which inhibition does the source give for CNS(=O)(=O)c1cccc(C(=O)OCC(=O)N2c3ccccc3CC2C)c1 (centres undefined) here?
**A.** -1.88%

**Q.** Which inhibition does the source give for Fc1ccc(-c2n[nH]c(=S)c3ccccc23)cc1 here?
**A.** 15.8%

**Q.** With CCOc1ccc(NC(=O)Nc2ccc3c(c2)CCC3)cc1 as the compound, how does the inhibition read?
**A.** -9.82%

**Q.** For Cc1cc(F)ccc1Oc1cc(NN2CCCCC2)c([N+](=O)[O-])cc1[N+](=O)[O-], which inhibition is on record?
**A.** 8.26%

**Q.** With CC(Oc1ccc(S(=O)(=O)N2CCCC2)cc1[N+](=O)[O-])C(=O)NC1(C#N)CCCCC1 (centres undefined) as the compound, how does the inhibition read?
**A.** 9.55%

**Q.** With COc1cccc(CNC(=O)C2CCN(c3cnccn3)CC2)c1 as the compound, how does the inhibition read?
**A.** -3.9%

**Q.** For O=C1NC(=O)N(CCc2ccc(F)cc2)C(=O)/C1=C/c1ccco1, which inhibition is on record?
**A.** 22.4%

**Q.** Which inhibition does the source give for O=C1NC(=O)N(CCc2ccc(F)cc2)C(=O)/C1=C/c1cccs1 here?
**A.** 2.97%

**Q.** For O=C(c1ccccc1NS(=O)(=O)c1cccs1)N1CCOCC1, which inhibition is on record?
**A.** 6.22%

**Q.** For Cc1cc(OCC(=O)Nc2ncn[nH]2)ccc1Cl, which inhibition is on record?
**A.** 30.6%

**Q.** For Cc1cccc(OCC(=O)Nc2nonc2NC(=O)COc2cccc(C)c2)c1, which inhibition is on record?
**A.** 48%

**Q.** For CCCCn1nnc(NC(=O)COc2cc(C)ccc2C(C)C)n1, which inhibition is on record?
**A.** 64%

**Q.** For CCCn1nnc(NC(=O)COc2ccccc2Cl)n1, which inhibition is on record?
**A.** 67.3%

**Q.** For Cc1cccc(N2CC(C(=O)Nc3ccc4c(c3)OCCO4)CC2=O)c1C (centres undefined), which inhibition is on record?
**A.** -5.78%

**Q.** With CCc1cc2c(=O)c(-c3nc(C)cs3)coc2cc1O as the compound, how does the inhibition read?
**A.** 13.5%

**Q.** With COCCNC(=O)C1CCC(=O)N1S(=O)(=O)c1ccc(C)cc1 (centres undefined) as the compound, how does the inhibition read?
**A.** 1.96%

**Q.** Which inhibition does the source give for Cc1[nH]n(-c2ccccc2)c(=O)c1C=Nc1cccc(F)c1 here?
**A.** 5.36%

**Q.** Which inhibition does the source give for Cc1[nH]n(-c2ccccc2)c(=O)c1C=Nc1cccc2cccnc12 here?
**A.** 33.6%

**Q.** Which inhibition does the source give for O=C(Cc1ccccc1F)N1CCN(CC(=O)N2CCCC2)CC1 here?
**A.** 8.24%

**Q.** Which inhibition does the source give for CCOC(=O)CSc1nnc(CCc2nc3ccccc3[nH]2)n1C here?
**A.** -4.77%

**Q.** Which inhibition does the source give for COc1ccc2occ(C(=O)c3ccccc3)c2c1 here?
**A.** 3.51%

**Q.** Which inhibition does the source give for Cc1ccc(C(=O)c2coc3ccc(OCC(=O)O)cc23)cc1 here?
**A.** -4.9%

**Q.** With CNC(=S)NNC(=O)c1cn(C)nc1C as the compound, how does the inhibition read?
**A.** -3%

**Q.** For CCn1ccc(C(=O)NCCCN2CCCC2=O)n1, which inhibition is on record?
**A.** 5.42%

**Q.** For Cc1c([N+](=O)[O-])c([N+](=O)[O-])nn1CC(=O)N1CCOCC1, which inhibition is on record?
**A.** 1.03%

**Q.** Which inhibition does the source give for O=C(O)C1C2C=CC(CC2)C1C(=O)O (centres undefined) here?
**A.** 1.2%

**Q.** For O=C(C[C@@H]1C/C=C\CCCC(=O)OC[C@@H]2CCCN2C1=O)N[C@@H](CO)Cc1ccccc1, which inhibition is on record?
**A.** 0.26%

**Q.** With Cc1ccc(C)c(-c2nnc(NC(=O)CCS(=O)(=O)c3ccc(F)cc3)o2)c1 as the compound, how does the inhibition read?
**A.** 41.4%

**Q.** For CS(=O)(=O)c1ccc(-c2nnc(NC(=O)c3ccco3)o2)cc1, which inhibition is on record?
**A.** 43.1%

**Q.** With Cc1ccc2nsnc2c1NC(=O)c1ccc([N+](=O)[O-])o1 as the compound, how does the inhibition read?
**A.** 75.4%

**Q.** For CS(=O)(=O)c1ccccc1-c1nnc(NC(=O)c2ccco2)o1, which inhibition is on record?
**A.** 38.6%

**Q.** For O=C(Nc1nnc(-c2ccco2)o1)c1ccc(S(=O)(=O)N2CCCC2)cc1, which inhibition is on record?
**A.** 25.6%

**Q.** Which inhibition does the source give for CS(=O)(=O)c1ccccc1-c1nnc(NC(=O)c2ccc(S(=O)(=O)N3CCCC3)cc2)o1 here?
**A.** -2%

**Q.** Which inhibition does the source give for Cc1ccc(O)c(NC(=O)c2ccco2)c1 here?
**A.** 15.1%

**Q.** With Cc1ccc(NC(=O)c2ccco2)cc1C as the compound, how does the inhibition read?
**A.** 60.8%

**Q.** Which inhibition does the source give for Cc1nc(-c2ccc(NC(=O)C(C)(C)C)cc2)c(-c2ccccc2)o1 here?
**A.** -0.61%

**Q.** With Nc1cccc(C(=O)OCC(=O)NC2CCCc3ccccc32)c1 (centres undefined) as the compound, how does the inhibition read?
**A.** 6.1%

**Q.** For O=C1c2ccccc2C(=O)N1CCOc1cccc(Br)c1, which inhibition is on record?
**A.** 53.6%

**Q.** Which inhibition does the source give for CCCCCC(=O)N/N=C(\C)c1ccc(NC(=O)c2ccco2)cc1 here?
**A.** 10.3%

**Q.** With CCNC(=O)C(=O)Nc1ccc(OC)c(Cl)c1 as the compound, how does the inhibition read?
**A.** -0.29%

**Q.** With COc1ccc(Cc2nc3ccc(C(=O)N4C[C@@H](C)O[C@@H](C)C4)cc3o2)cc1OC as the compound, how does the inhibition read?
**A.** 17.8%

**Q.** With c1ccc(-c2nn3c(C4CCCCC4)nnc3s2)nc1 as the compound, how does the inhibition read?
**A.** 9%

**Q.** Which inhibition does the source give for Cc1nc(N2CCN(Cc3ccccc3)CC2)nc2c1C(=O)CC(c1ccco1)C2 (centres undefined) here?
**A.** 3.19%

**Q.** For COc1cccc(-c2cccc(NC(=O)C3CCN(Cc4cccc(C)n4)CC3)c2)c1, which inhibition is on record?
**A.** 5.93%

**Q.** For CCc1ccc(NC(=S)N2CCN(C)CC2)cc1, which inhibition is on record?
**A.** -4.9%

**Q.** With COc1ccc([N+](=O)[O-])cc1NC(=O)CCCOc1ccccc1 as the compound, how does the inhibition read?
**A.** 12.4%

**Q.** With Cc1ccc(C(=O)Nc2ccc(Oc3cccc(C(F)(F)F)c3)nc2)cc1 as the compound, how does the inhibition read?
**A.** -15.4%

**Q.** Which inhibition does the source give for COc1cc(-c2nnc(NC(=O)c3ccco3)o2)cc(OC)c1OC here?
**A.** 12.9%

**Q.** Which inhibition does the source give for Cc1ccc(-c2nnc(-c3ccc(NC(=O)c4ccco4)cc3)o2)cc1 here?
**A.** -12.3%

**Q.** With COc1ccc(CN2C(=O)c3ccccc3C2OC)cc1 (centres undefined) as the compound, how does the inhibition read?
**A.** 43.5%

**Q.** With O=C(NCc1ccccc1)c1nc(-c2cccs2)no1 as the compound, how does the inhibition read?
**A.** 15.8%

**Q.** With COc1ccc(CCNC(=O)c2nc(-c3cccs3)no2)cc1OC as the compound, how does the inhibition read?
**A.** 62.8%

**Q.** For CC(=O)c1ccccc1Oc1cc(NN2CCCCC2)c([N+](=O)[O-])cc1[N+](=O)[O-], which inhibition is on record?
**A.** 30.5%
